# About 1,500 (3.8%) of roughly 39,000 compounds were called active. The sample holds actives, similar compounds and a random draw of the others, so the mix is not that of the screen.
# Test system: HSkMC (human skeletal muscle cells)
# Assay: cytotoxicity call (relative viability < 0.9)
# Conditions: 10 µM
row,SMILES,cytotoxicity call
1,C[C@@H]1CN([C@@H](C)CO)C(=O)c2cc(NC(=O)Nc3ccc(C(F)(F)F)cc3)ccc2O[C@@H]1CN(C)Cc1ccc2c(c1)OCO2,active
2,COc1cccc(-c2ccc3c(c2)O[C@H](CN(C)C(=O)C2CCOCC2)[C@H](C)CN([C@H](C)CO)S3(=O)=O)c1,inactive
3,C[C@@H]1CN([C@@H](C)CO)C(=O)Cc2cc(NC(=O)Nc3cccc4ccccc34)ccc2O[C@H]1CN(C)C(=O)Nc1ccc(C(F)(F)F)cc1,inactive
4,COc1ccc(NC(=O)Nc2cccc3c2O[C@H](CN(C)Cc2ccc(Oc4ccccc4)cc2)[C@H](C)CN([C@H](C)CO)C3=O)cc1,inactive
5,C[C@@H]1CN([C@@H](C)CO)C(=O)c2cc(NC(=O)Nc3ccc(F)cc3)ccc2O[C@@H](C)CCCCO[C@H]1CN(C)C(=O)Cc1ccccc1,inactive
6,C[C@@H]1CN([C@@H](C)CO)C(=O)c2cccc(NC(=O)Nc3ccccc3)c2O[C@@H]1CN(C)C(=O)Nc1cccc2ccccc12,active
7,C[C@@H]1CN([C@H](C)CO)C(=O)Cc2cc(NC(=O)CCCCCC(=O)Nc3ccccc3N)ccc2O[C@@H]1CN(C)Cc1ccc(-c2ccccc2)cc1,active
8,O=C(O)[C@H]1CCCNC1,inactive
9,C[C@H](CO)N1C[C@H](C)[C@@H](CN(C)Cc2ccc(Cl)c(Cl)c2)Oc2ccc(NC(=O)Cc3cn(C)c4ccccc34)cc2C1=O,inactive
10,CNC[C@H]1OCCCC[C@H](C)Oc2ccc(NS(=O)(=O)c3cn(C)cn3)cc2C(=O)N([C@@H](C)CO)C[C@@H]1C,inactive
11,CC1(C)CCC(CN2CCN(c3ccc(C(=O)NS(=O)(=O)c4ccc(NCC5CCOCC5)c([N+](=O)[O-])c4)c(Oc4cnc5[nH]ccc5c4)c3)CC2)=C(c2ccc(Cl)cc2)C1,inactive
12,C[C@H](CO)N1C[C@H](C)[C@@H](CN(C)CC2CC2)OCCCC[C@H](C)Oc2ccc(NC(=O)Cc3ccccc3)cc2C1=O,inactive
13,C[C@@H]1CCCCO[C@@H](CN(C)Cc2ccc(C(F)(F)F)cc2)[C@H](C)CN([C@H](C)CO)C(=O)c2cc(NC(=O)Cc3ccccc3)ccc2O1,active
14,C[C@@H]1CN([C@@H](C)CO)C(=O)c2cc(NC(=O)Cc3cn(C)c4ccccc34)ccc2O[C@@H]1CN(C)Cc1ccc(Cl)c(Cl)c1,active
15,COc1ccc(CN(C)C[C@@H]2Oc3ccc(NS(=O)(=O)c4cn(C)cn4)cc3C(=O)N([C@@H](C)CO)C[C@H]2C)cc1,inactive
16,CCC(=O)Nc1ccc2c(c1)OC[C@@H](C)N(C(=O)CN1CCOCC1)C[C@H](C)[C@@H](OC)CN(C)C2=O,inactive
17,Cc1cccc([C@@H](N)c2nccn2C)c1,inactive
18,COc1ncc(-c2nc(N3CCOCC3)nc3c(CN4CCC(C(C)(C)O)CC4)cc(F)cc23)cc1NS(C)(=O)=O,inactive
19,C[C@H]1CCCCO[C@H](CN(C)Cc2ccc(C(F)(F)F)cc2)[C@@H](C)CN([C@@H](C)CO)C(=O)c2cc(NC(=O)Cc3ccccc3)ccc2O1,inactive
20,C[C@@H]1CN([C@H](C)CO)C(=O)c2cc(NS(=O)(=O)c3ccc(F)cc3)ccc2O[C@H]1CN(C)Cc1ccc(Oc2ccccc2)cc1,inactive
21,C=CCC[C@@H](Cc1ccc(F)cc1)C(=O)OC[C@H](Cc1c[nH]c2ccccc12)NC(=O)[C@@H](CC=C)CC(=O)N(CCO)Cc1ccccc1,inactive
22,O=C(N/N=C/[C@H](O)[C@@H](O)[C@H](O)[C@H](O)CO[C@H]1O[C@H](CO)[C@H](O)[C@H](O)[C@H]1O)c1ccccn1,inactive
23,CC(C)NC(=O)Nc1ccc2c(c1)C(=O)N([C@@H](C)CO)C[C@@H](C)[C@H](CN(C)Cc1ccc3c(c1)OCO3)O2,inactive
24,CC12CC3(C)CC(C)(C1)CC(C/N=C/c1ccc(O)cc1)(C2)C3,inactive
25,C[C@@H]1CN([C@H](C)CO)C(=O)c2cc(NS(=O)(=O)c3cccs3)ccc2O[C@@H]1CN(C)Cc1ccc(Cl)c(Cl)c1,inactive

row,SMILES,cytotoxicity call
1,C[C@@H]1CN([C@H](C)CO)C(=O)Cc2cc(NC(=O)CCCCCC(=O)Nc3ccccc3N)ccc2O[C@@H]1CN(C)Cc1ccc(C(F)(F)F)cc1,active
2,CS(=O)(=O)N1CCN(Cc2cc3nc(-c4cccc5n[nH]cc45)nc(N4CCOCC4)c3s2)CC1,active
3,C[C@@H]1CCCCO[C@@H](CN(C)Cc2ccc(Cl)c(Cl)c2)[C@@H](C)CN([C@H](C)CO)C(=O)c2cc(N(C)C)ccc2O1,inactive
4,COc1cccc(C#Cc2ccc3c(c2)O[C@@H](CN(C)C(=O)c2ccccn2)[C@H](C)CN([C@@H](C)CO)S3(=O)=O)c1,inactive
5,C[C@@H]1CN([C@@H](C)CO)C(=O)c2c(c3ccccc3n2C)-c2ccccc2CO[C@H]1CN(C)S(=O)(=O)c1cn(C)cn1,inactive
6,C[C@@H]1CCCCO[C@@H](CN(C)Cc2ccc3c(c2)OCO3)[C@@H](C)CN([C@@H](C)CO)C(=O)c2cc(NC(=O)Cc3ccccc3)ccc2O1,inactive
7,C[C@@H]1CN([C@H](C)CO)C(=O)c2cccc(NC(=O)C3CC3)c2O[C@@H]1CN(C)Cc1ccc(-c2ccccc2)cc1,inactive
8,C[C@H](CO)N1C[C@H](C)[C@@H](CN(C)Cc2ccc(-c3ccccc3)cc2)Oc2ccc(NC(=O)Nc3ccc(C(F)(F)F)cc3)cc2CC1=O,active
9,C[C@@H]1CCCCO[C@@H](CN(C)C(=O)C2CCCCC2)[C@@H](C)CN([C@@H](C)CO)C(=O)c2cc(NC(=O)Nc3ccc4c(c3)OCO4)ccc2O1,inactive
10,S=C1C=C(N2CCCCC2)C[C@H](c2ccc(Cl)cc2)S1,inactive
11,C[C@H]1CN([C@@H](C)CO)C(=O)c2cccc(NC(=O)Nc3cccc4ccccc34)c2O[C@H]1CN(C)Cc1ccc(Oc2ccccc2)cc1,inactive
12,CC1CCC2(OC1)OC1CC3C4CCC5CC(O)CCC5(C)C4CCC3(C)C1C2C (stereo unspecified),inactive
13,C[C@H]1CN([C@@H](C)CO)C(=O)c2cc(NC(=O)Nc3ccc4c(c3)OCO4)ccc2O[C@H]1CN(C)C(=O)Nc1cccc2ccccc12,inactive
14,C[C@H](CO)N1C[C@H](C)[C@H](CN(C)Cc2ccc(Oc3ccccc3)cc2)Oc2ccc(NC(=O)c3ccncc3)cc2C1=O,inactive
15,C[C@H]1CN([C@@H](C)CO)C(=O)c2cc(C#CC3(O)CCCC3)cnc2O[C@H]1CN(C)C(=O)C1CCCCC1,inactive
16,C[C@@H]1CCCCO[C@H](CN(C)Cc2ccccc2)[C@@H](C)CN([C@H](C)CO)C(=O)c2cc(NC(=O)Nc3cccc4ccccc34)ccc2O1,inactive
17,C[C@@H]1CN([C@@H](C)CO)S(=O)(=O)c2ccc(C#CC3(O)CCCC3)cc2O[C@@H]1CN(C)C(=O)Nc1cccc(F)c1,inactive
18,C[C@H](CO)N1C[C@H](C)[C@H](CN(C)Cc2cccc(C(F)(F)F)c2)OCc2ccccc2-c2ccccc2C1=O,inactive
19,C[C@H]1CN([C@@H](C)CO)C(=O)CCCn2nncc2CO[C@H]1CN(C)C(=O)CCCN(C)C,inactive
20,C[C@H](CO)N1C[C@H](C)[C@@H](CN(C)Cc2ccc(C(F)(F)F)cc2)Oc2ccc(NS(=O)(=O)c3ccc(Cl)cc3)cc2C1=O,active
21,C[C@@H]1CN([C@H](C)CO)S(=O)(=O)c2ccc(C#Cc3ccncc3)cc2O[C@@H]1CN(C)C(=O)C1CCOCC1,inactive
22,C[C@@H]1CN([C@@H](C)CO)C(=O)c2cccc(NC(=O)Nc3ccc(C(F)(F)F)cc3)c2O[C@@H]1CN(C)CC1CCCCC1,inactive
23,Cc1nn(C)c(Cl)c1S(=O)(=O)NC(=O)[C@@]1(C)CCN1C(=O)c1ccccc1CCc1ccccc1,inactive
24,COc1ccc(NC(=O)N(C)C[C@@H]2OCCCC[C@@H](C)Oc3ccc(NC(=O)Nc4ccc(F)cc4)cc3C(=O)N([C@H](C)CO)C[C@@H]2C)cc1,inactive

# Source: the antibiotic and cytotoxicity screens of Wong et al. (2023)
